Measured values reported in ChEMBL document CHEMBL3433997, “St. Jude Leishmania screening dataset” (2016).

Key:
Assay type in all cases: functional
[1] = molecular target: Solute carrier family 2, facilitated glucose transporter member 1 (Homo sapiens) (UniProt P11166); assay: ST_JUDE_LEISH: Cytotoxicity at 2uM final concentration against transgenic Leishmania Mexicana promastigotes LmGLUT1 that are glucose transport deficient and complemented with the human glucose transporter GLUT1. Activity is measured by DNA content using SYBR green in vitro
Chain of Solute carrier family 2, facilitated glucose transporter member 1 (Homo sapiens) (P11166 whole entry): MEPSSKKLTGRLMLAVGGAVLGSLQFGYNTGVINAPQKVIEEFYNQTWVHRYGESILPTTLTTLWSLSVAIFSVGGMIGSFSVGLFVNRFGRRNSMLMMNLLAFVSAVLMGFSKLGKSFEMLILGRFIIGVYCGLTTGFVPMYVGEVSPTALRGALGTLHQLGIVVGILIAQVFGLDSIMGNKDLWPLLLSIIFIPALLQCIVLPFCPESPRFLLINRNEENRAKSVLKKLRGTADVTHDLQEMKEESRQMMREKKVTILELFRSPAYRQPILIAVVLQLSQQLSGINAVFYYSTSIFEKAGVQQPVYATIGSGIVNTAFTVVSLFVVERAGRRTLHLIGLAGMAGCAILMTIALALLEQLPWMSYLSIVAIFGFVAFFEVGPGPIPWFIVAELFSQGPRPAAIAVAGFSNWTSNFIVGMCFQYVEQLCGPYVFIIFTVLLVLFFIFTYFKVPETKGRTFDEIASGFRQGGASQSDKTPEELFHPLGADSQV

[2] = molecular target: Hexose transporter 1 (Plasmodium falciparum) (UniProt O97467); assay: ST_JUDE_LEISH: Cytotoxicity at 2uM final concentration against transgenic Leishmania Mexicana promastigotes LmPfHT that are glucose transport deficient and complemented with the Plasmodium falciparum hexose transporter. Activity is measured by DNA content using SYBR green in vitro
[3] = molecular target: Glucose transporter (Leishmania mexicana) (UniProt O61059); assay: ST_JUDE_LEISH: Cytotoxicity at 2uM final concentration against transgenic Leishmania Mexicana promastigotes LmGT2 that are glucose transport deficient and complemented with the L. Mexicana glucose transporter 2. Activity is measured by DNA content using SYBR green in vitro

SMILES | inhibition [1] [%] | inhibition [2] [%] | inhibition [3] [%]
CN1CCC(N(C)C(=O)C=Cc2cn(-c3ccccc3)nc2-c2cc3ccccc3o2)CC1 | 3 | 1.17 | -0.25
CCCn1cc2c(ccc3nc(N)nc(N)c32)n1 | 0.63 | 0.8 | 0.23
O=S(=O)(c1ccccc1OC(F)(F)F)C1CC2CCC(C1)N2S(=O)(=O)c1cccc(C(F)(F)F)c1 (stereo not given) | 0.7 | -0.63 | 0.73
Cc1nn(C)cc1C(C)Nc1nncc(-c2ccc(C(F)(F)F)cc2)n1 (stereo not given) | 2.34 | 2.27 | 3.38
COc1cc(NC(=O)/C=C/c2cc(F)cc(F)c2F)cc(OCCN2CCCCC2)c1 | 5.16 | 3.35 | 4.25
CC1CN(c2cnn(Cc3cccc(NC(=O)Nc4ccc(-c5ccccc5)cc4)c3)c(=O)c2Cl)CC(C)N1 (stereo not given) | 8.54 | 5.56 | 7.15
Cc1ccc(-c2cc(C(=O)Nc3ccc(S(=O)(=O)N4CCOCC4)cc3)[nH]n2)c(O)c1C | 4 | 0.56 | -1.4
Cc1cc(N(CCN2CCCCC2)CCN2CCCCC2)nc(Nc2ccc(Cl)cc2)n1 | 3.2 | 1.3 | 2.83
COc1ccc2nc3ccccc3c(NCCN3CCN(C)CC3)c2c1 | 7.5 | 5.93 | 4.16
CCCCc1ccc2[nH]c(NC(=O)OC)nc2c1 | 10.2 | 7.79 | 9.56
CC(C)(C)NS(=O)(=O)c1cc(C(=O)N2CCC(CCN3CCC(C(=O)c4ccc(F)cc4)CC3)(c3cccc(F)c3)CC2)c(Cl)cc1F | 7.28 | 9.1 | 5.52
O=C(NCCCCN1CCC(O)(c2ccc(Cl)cc2)CC1)c1ccc(Br)cc1 | 4.03 | 2.65 | 4.04
O=C(/C=C/c1ccc(Cl)c(Cl)c1)NCCCCCN1CCCN(C(=O)Nc2cccc(Cl)c2)CC1 | 0.54 | 0.75 | 3.37
CCOc1cc(C(C)C)ccc1C1CCN(CCCCNC(=O)c2ccc(NC(=O)c3ccc(Cl)cc3)cc2)CC1 | 3.78 | 4.23 | 2.65
N=C(N)NN=Cc1ccc2ccc3ccccc3c2c1 | 5.52 | 7.75 | 4.14
CCOc1ccc(C(C)NC(=O)C2COc3ccccc3O2)cc1OCC (stereo not given) | 2.23 | 1.59 | 2.93
OCCNc1nc(Nc2cccc(O)c2)nc2ccccc12 | 4.65 | 3.14 | 4.01
N#Cc1cccc(C(=O)NC2CCN(c3ccnc(Nc4ccc(F)cc4)n3)C2)c1 (stereo not given) | 2.56 | 2.47 | 0.63
Cc1cc(-c2nc3ccc(N4CCN(C)CC4)cc3[nH]2)nn1Cc1cc(Cl)ccc1OCC(C)C | 1 | 1.76 | 0.44
COc1nc2c(CCN3CCC(NCc4ccc5c(n4)NC(=O)CO5)CC3)c(Cl)cnc2cc1F | 7.62 | 8.51 | 7.05
Nc1c(Cl)cc(C(O)CNCCCCCOCCCc2ccc(O)c3ncccc23)cc1Cl (stereo not given) | 103 | 99.7 | 97.5
CC(C)c1cccc(OCC2CCN(c3ccc(C(=O)Nc4ccccc4)cn3)CC2)c1 | 11.2 | 10.6 | 9.04
c1cc(CN2CCN(CCN3CCOCC3)CC2)cc(-c2cccc(-c3nc4ccccc4[nH]3)c2)c1 | -0.34 | -0.24 | -1.97

SMILES | inhibition [1] [%] | inhibition [2] [%] | inhibition [3] [%]
C=CCOc1cccc2c1CCN(CCN1CCC(NC(=O)c3ccc(-c4ccc(Cl)cc4)cc3)CC1)C2 | 17.2 | 11.3 | 9.23
O=S(=O)(NCCN1CCCC1)c1ccc(-c2ccc(CNC3Cc4ccccc4C3)cc2)cc1 | 2.13 | 0.85 | -2.78
CC(=O)Nc1ccc(CN2CCC(NC(=O)c3ccc(-c4cccc(OC(C)C)c4)s3)CC2)cc1 | 6.04 | 2.62 | 7.43
CN(Cc1cnc2nc(N)nc(N)c2n1)c1ccc(C(=O)N[C@H](CCC(=O)OC(C)(C)C)C(=O)N[C@@H](CCC(=O)OC(C)(C)C)C(=O)OC(C)(C)C)cc1 | 2.25 | 1.59 | 3.05
Brc1cccc(Nc2nccc(Nc3ccc(Oc4ccccc4)cc3)n2)c1 | 6.01 | 5.97 | -0.46
COc1ccc(-c2c3c(=O)n(C)c(=O)n(C)c3c3nnc4ccccc4n23)cc1 | 0.81 | 1.06 | 1.3
CCOC(=O)c1ccc(NC(=O)NNC(=O)c2ccc(CCN3CCC(c4nc(COCC(F)(F)F)c(-c5ccc(F)cc5)o4)CC3)cc2)cc1 | 1.09 | 1.22 | 0.84
NC1CCN(c2nc(NCCc3ccc(O)cc3)nc(NCc3ccccc3-c3ccccc3)n2)CC1 | -0.15 | 0.54 | 0.38
O=C(Nc1ccc(Cl)cc1)Nc1ccc(-c2csc(-c3nc4ccccc4[nH]3)c2)cc1 | 0.59 | 1.1 | 0.83
Cc1ccc(N)cc1-c1nc(NC2CC(C)(C)NC(C)(C)C2)nc2c1ccc(=O)n2-c1c(F)cccc1F | 0.73 | 1.28 | 2.03
N#Cc1ccc(N2CCN(Cc3cccc(-c4ccc(-c5nc6cc(C(F)(F)F)ccc6[nH]5)s4)c3)CC2)nc1 | 0.46 | 1.1 | 0.57
COc1ccc2nc(N3CCNCC3)nc(NCCCc3ccccc3)c2c1 | 5.1 | 2.65 | 0
CN(C)CCCn1cncc1-c1ccc2ncnc(Nc3ccc4c(cnn4Cc4ccccc4)c3)c2c1 | 1.25 | 1.38 | 1.35
CC[C@H](C)CNC(=O)c1cncc(-c2ccc(CN3CCC(N4CCCC4)CC3)cc2)c1 | 0.53 | 0.26 | 1.05
CCN(CC)S(=O)(=O)c1ccc(CCOCCCCCNCC(O)c2cc(Cl)c(N)c(Cl)c2)s1 (stereo not given) | 2.8 | -2.21 | 1.26
O=C(Nc1ccc(-c2nc3ccccc3[nH]2)cc1)c1cccc(S(=O)(=O)N2CCCC2)c1 | 6.3 | 2.8 | 5.05
O=C(Nc1ccc([N+](=O)[O-])cc1)Nc1cc(OCC(F)(F)F)cc(OCC(F)(F)F)c1 | 4.64 | 5.79 | 4.56
Cc1[nH]c(C)c(-c2ccc(CCc3ccc(C(F)(F)F)cc3)nc2)c(=O)c1Cl | 2.59 | 3.29 | 0.56
Cc1cccc2nc(-c3cccc(-c4cccc(NC(=O)c5ccoc5)c4)c3)[nH]c12 | 5.99 | 5.37 | 0.26
COc1ccc(Br)cc1C1C2C(=O)N(c3ccc(Br)cc3)C(=O)C2C2(C(=O)O)CC(OCc3ccccc3)CN12 (stereo not given) | 12.4 | 12 | 10.2
O=C(C(=O)c1ccc(Nc2ccnc3cc(-c4ccccn4)ccc23)cc1)c1ccccc1 | -1.32 | -0.47 | -2.63
O=C(NC1CC1)c1ccc(N2CCC(c3ccccc3)CC2)nc1 | 5.99 | 5.01 | 3.25
